# Rows were chosen to be rich in hits. Some 7.5% of all compounds tested hit in one or more screens of this group.
# FLuc modulator: counter-screen for miR-21 project: firefly luciferase inhibitors or activators. P08659. Potency, µM (doses to about 57.5 µM), inactives show top-dose activity change, negative = inhibition, usual class: inhibitors. actives 6.9% (n = 360,000). purified FLuc, Km substrates, luminescence inhibition;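 also: plate controls were vehicle for no effect and reference inhibitor for full effect; nearly all actives have a fitted effect of over 55% in size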
# Target sequence (P08659 whole entry, looked up): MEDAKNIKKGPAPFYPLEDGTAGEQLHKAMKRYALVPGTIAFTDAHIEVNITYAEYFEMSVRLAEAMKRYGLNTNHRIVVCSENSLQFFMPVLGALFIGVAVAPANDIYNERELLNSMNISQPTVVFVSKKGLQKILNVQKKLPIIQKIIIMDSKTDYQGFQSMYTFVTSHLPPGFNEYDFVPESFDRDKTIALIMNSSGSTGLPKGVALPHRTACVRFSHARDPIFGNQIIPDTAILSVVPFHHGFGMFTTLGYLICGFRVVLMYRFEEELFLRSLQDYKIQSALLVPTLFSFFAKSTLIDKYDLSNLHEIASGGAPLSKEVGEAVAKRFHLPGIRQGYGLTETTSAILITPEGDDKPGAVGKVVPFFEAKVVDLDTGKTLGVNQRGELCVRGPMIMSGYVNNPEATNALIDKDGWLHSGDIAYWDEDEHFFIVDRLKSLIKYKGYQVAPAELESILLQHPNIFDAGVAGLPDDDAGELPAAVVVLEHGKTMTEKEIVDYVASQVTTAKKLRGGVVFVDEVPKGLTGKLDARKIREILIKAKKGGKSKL
#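 Biochemical qHTS of compounds, final roughly 60 µM downward over six points, against 10 nM purified firefly luciferase using Km concentrations of substrates (10 uM D-luciferin, 10 uM ATP) in Tris acetate pH 7.5 buffer; luminescence output.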
# NPC1 promoter act: activates the NPC1 promoter; Huh7 NPC1 promoter luciferase reporter, 24 h; AID 485313; Potency, µM (highest dose often 9.22 µM), for inactives: at the highest dose activation, actives largely listed as activators; actives 2.4% (n = 320,000); also: % of control where 0% means no effect; nearly all actives have a fitted effect of over 60% in size
#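 Quantitative HTS used a cell-based reporter: Huh7 cells stably bearing the NPC1 promoter upstream of luciferase were treated with compounds for 24 h, and promoter activation was read as luminescence.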
# Rab9 promoter act: Rab9 promoter activation; Huh7 Rab9 promoter-luciferase reporter, luminescence, 24 h; Potency, µM (top dose mostly 9.22 µM), without a hit: at the highest dose activation, negative = inhibition, usual class: activators; actives 2.8% (n = 320,000); AID 485297; also: % of control where 0% means no effect; nearly all actives have a fitted effect of over 60% in size
#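 Rab9 promoter-driven luciferase in stably transfected Huh7 cells; 1500 cells/well rested 2 h, exposed to compound in DMSO for 24 h at 37 °C, 5% CO2. Luminescence read 10 min after adding luciferase reagent at ambient temperature.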
# SMN2 splice up: increases expression of the SMN2 splice variant; HEK293 SMN2-luciferase splicing reporter, luminescence, 30-36 h; Potency, µM (highest dose often 46.1 µM), for inactives: at the top dose activity change, positive = activation, actives largely listed as activators; actives 2.8% (n = 210,000); AID 1458; also: % of control where 0% means no effect; nearly all actives have a fitted effect of over 55% in size
#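 qHTS luciferase splicing reporter: luminescence rises when SMN2 exon 7 is included in transfected HEK293 cells. Compound exposure lasted 30-36 h at 37C, with 4.5 mM final sodium butyrate as control, followed by a ONE-Glo read.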
# Luc counter: counter-screen: inhibitors of Kinase-Glo firefly luciferase. Q27757. Kinase-Glo luciferase, ATP luminescence, 8 min. Potency, µM (titrated, usually from 38.3 µM), for inactives: top-dose activity change, negative = inhibition, actives largely listed as inhibitors. actives 0.28% (n = 200,000); also: % is scaled to controls: 0 for no effect and ±100 for the full control effect; nearly all actives have a fitted effect of over 60% in size
#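 Light output from Kinase-Glo luciferase with luciferin and 10 uM ATP in 50 mM imidazole pH 7.2, KCl, MgCl2, Tween 20, BSA; compound pin-delivered, 8-min ambient incubation, then luminescence read.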
# ELG1 genotox: genotoxicity induction in ELG1-luciferase HEK293T cells | AID 504466 | actives 1.3% (n = 330,000) | HEK293T ELG1-luciferase reporter, luminescence, 16 h | Potency, µM (doses to about 46 µM), for inactives: top-dose activity change, positive = activation, usual class: activators; also: % of control where 0% means no effect; nearly all actives have a fitted effect of over 60% in size
#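 After overnight (16 hr) compound treatment at 37 °C, ELG1-luciferase HEK293T cells were lysed with ONE-Glo; luminescence quantified 30 min later at room temperature.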
# An asterisk follows results filed as active; ? = inconclusive; . = no result shown; [ ] = remark or other dose. Calls follow the shape of the dose curve; as a rule, active = well fitted curve in the direction sought with a large enough effect; inconclusive = small, poorly fitted or top-dose-only effect, or another doubt; inactive = no such curve, though single readings can be large; an effect the other way counts as inactive or inconclusive. Potency is read from the fitted curve at half-maximal effect.
SMILES,FLuc modulator,NPC1 promoter act,Rab9 promoter act,SMN2 splice up,Luc counter,ELG1 genotox
COc1cccc(/C=C2/C(=O)NN(c3ccc(F)cc3)C2=O)c1,21µM*,0%,4%,.,.,6%
O=C(Nc1ccccc1)C(=O)Nc1cccnc1,3µM*,0.5µM*,0.4µM*,.,.,?
COc1ccccc1N(CC(=O)NCC1CCCO1)C(=O)CNS(=O)(=O)c1ccccc1 (stereo unspecified),5%,1%,-2%,.,.,10%
N/C(=N\OC(=O)c1ccc(F)cc1)c1ccccc1,0.17µM*,?,?,5%,8.9µM*,?
CCc1cccc(-n2c(=O)c3cccnc3n2CC(=O)Nc2ccc(F)c(C)c2)c1,-3%,.,.,.,.,.
CCCN1C(=O)c2ccc(C(=O)Nc3ccccc3C(=O)O)cc2C1=O,3.8µM*,?,22%,.,.,10%
c1ccc(SCc2cc(-c3ccccc3)no2)cc1,8.5µM*,3.5µM*,2.5µM*,247%,0%,?
N/C(=N\OC(=O)COc1ccc(Br)cc1Cl)c1ccccn1,1.5µM*,2.8µM*,2.8µM*,7.1µM*,-11%,2.6µM*
Cc1nc2ccc(NC(=O)c3cc(Cl)ccn3)cc2s1,1.5µM*,0.71µM*,0.5µM*,.,.,1.3µM*
O=C(Nc1ccc2oc(-c3ccccc3)nc2c1)c1cccnc1,?,?,?,-9%,-1%,14%
O=C(N=Nc1c(O)[nH]c2ccc(F)cc12)c1ccc(NS(=O)(=O)c2cccs2)cc1,?,4%,7%,.,.,1%
N/C(=N/OCC(=O)Nc1cccc2ccccc12)c1nonc1N,-6%,3%,1%,-11%,-3%,-2%
CCOc1ccc(-c2nc3cc(NC(=O)COc4cccc(C)c4)ccc3o2)cc1,-13%,.,.,-5%,.,.
CCc1ccc2oc(-c3cccc(NC(=O)c4cc5ccccc5o4)c3)nc2c1,2.4µM*,.,.,?,.,.
COC(=O)N/N=C(\C)c1ccc(C)c([N+](=O)[O-])c1,?,0%,0%,?,-13%,7%
COC(=O)c1sc(-c2ccccc2)cc1NC(=O)C1CC1,?,5%,3%,-11%,1%,-9%
COC(=O)Cc1cc(=O)n(-c2ccccc2)[nH]1,2%,-1%,2%,25%,2%,-3%
OCCn1c(-c2ccc(F)cc2)csc1=Nc1ccccc1,?,10%,-3%,-78%,-2%,?
COc1cccc(/C=C/C(=O)OCC(=O)NCCc2ccccc2)c1,-11%,-3%,2%,7%,2%,1%
O=C(NC(=S)NCC1COc2ccccc2O1)c1ccccc1 (stereo unspecified),?,0%,0%,-33%,3%,0%
Cc1[nH]c2ccccc2c1-c1nc2ccccc2[nH]1,27µM*,24%,13%,16%,-2%,?
Cn1cnc2cc(NCc3ccccc3O)ccc21,?,20%,4%,.,.,16%
O=C(CSc1nnc(-c2cccs2)o1)N1CCOCC1,0%,-1%,0%,-1%,-4%,4%
O=C(Nc1ccncc1)c1ccc2c(c1)OCCO2,17µM*,0%,9%,-26%,-9%,5%
Clc1cnc(N/N=C/c2cccs2)c(Cl)c1,9.5µM*,2.2µM*,4µM*,?,-8%,?
SMILES,FLuc modulator,NPC1 promoter act,Rab9 promoter act,SMN2 splice up,Luc counter,ELG1 genotox
COc1ccc2c(c1)CCC1C2CC[C@@]2(C)C1CC[C@@H]2NCCCCCCN1C(=O)CCC1=O (stereo partly specified),.,-5%[46.1 µM],-9%[46.1 µM],.,.,.
Nc1ncc(Br)cc1S(=O)(=O)NCCC(=O)N1CCN(c2ccccc2)CC1,1%,1%,-4%,.,.,-10%
Cc1ccc(Nc2nc(-c3sc(NC(=O)c4cccc(Cl)c4)nc3C)cs2)cc1,9.5µM*,-5%,3%,-11%,-4%,-2%
Cc1cc(/C(N)=N/OC(=O)c2ccccc2Cl)no1,1.7µM*,1.1µM*,0.5µM*,.,.,?
Clc1ccc2nc(-c3ccc(N4CCOCC4)cc3)c(Nc3ccccc3)n2c1,?,.,.,2%,.,.
O=C(Nc1ccc(Br)cc1)C1CCCN1S(=O)(=O)c1ccc(F)cc1 (stereo unspecified),0%,.,.,-40%,.,.
COc1ccc(OC)c(NC(=O)c2nnn(CC(=O)Nc3ccc(C(C)C)cc3)c2N)c1,-11%,.,.,.,.,.
Cc1ccccc1OCc1nnc2c3cnn(C)c3ncn12,21µM*,3.2µM*,4µM*,19%,-9%,?
O=C(CSc1nnc(SCc2cccc3ccccc23)s1)Nc1ccc(C(=O)O)cc1,8.5µM*,-1%,-9%,18%,3%,2%
CCOc1ccc(CCNC(=O)c2ccc3c(=O)[nH]c4c(C(=O)NC(C)C)sc(=S)n4c3c2)cc1,17µM*,2%,0%,.,.,-13%
O=C(Cc1ccc(-c2ccccc2)cc1)OCC(=O)N1CCCC1=O,21µM*,-1%,17%,1%,2%,0%
Cc1cc(C)c(NC(=O)CCC(=O)N2Cc3ccccc3Oc3ncccc32)c(C)c1,-9%,.,.,.,.,.
Cc1cccc(NC(=O)Nc2ccc(Br)cc2)n1,-19%,29%,?,20%,.,7%
O=[N+]([O-])c1cc(/C=N/O)ccc1Oc1ccccc1Cl,19µM*,9%,-4%[1.84 µM],1%,1%,?
COc1ccc(CNC(=O)c2sc3nc4n(c(=O)c3c2C)CCCCC4)cc1,19µM*,.,.,.,.,.
